Consider 9 compounds from PubChem BioAssay (Tox21).

A short description of test [1]: qHTS assay to identify small molecule agonists of the sonic hedgehog signaling (Shh) pathway (AID 1259368; calls by dose curve;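 also: NIH/3T3-derived 3T3Gli1-Luc cells carrying a stable Gli1-driven firefly luciferase reporter; series mostly up to about 92 µM; nearly all actives have a fitted effect of over 15% in size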). In outline:
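Stable NIH/3T3 Gli1-Luc reporter clone; 24 hr cpd exposure after a 4 hr settling period; luminescence endpoint.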
(In qHTS, concentration-response curves come from the screen itself.)

Test [2] concerns the target Estrogen receptor beta (Homo sapiens) (UniProt Q92731). The test is described as follows: qHTS assay to identify small molecule agonists of the estrogen receptor beta (ER-beta) signaling pathway (AID 1259377; active = well fitted activation curve with a large enough effect in the signal ratio in the repeat runs, not every such curve was filed as active; the % refers to the signal ratio). In outline: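 Ratiometric beta-lactamase FRET read-out came after 2 h substrate loading at room temperature. It followed 16 h compound treatment at 37C of GripTite HEK293T cells carrying a UAS-bla reporter, plated in 2% charcoal-stripped FBS medium.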

Test [3] is described as follows: qHTS assay to identify small molecule agonists of the androgen receptor (AR) signaling pathway in the presence of an antagonist - cell viability counter screen (AID 1259379).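 Also: MDA-kb2 human breast cancer cells carrying an MMTV luciferase reporter; series mostly up to about 92 µM; nearly all actives have a fitted effect of over 25% in size.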 In outline:
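Counter screen for cell viability run in parallel with the AR agonist-mode luciferase assay. MDA-kb2 cells were co-treated with nilutamide (3.0uM final) and compounds, then incubated 16 hr at 37C, and CellTiter-Fluor fluorescence was measured.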

The nature of test [4]: qHTS assay to identify small molecule agonists of the estrogen receptor beta (ER-beta) signaling pathway - cell viability counter screen (AID 1259380). Also: nearly all actives have a fitted effect of over 30% in size. The gist of the method: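 In this qHTS counter screen, HEK293T cells carrying an ER-beta/UAS beta-lactamase reporter, grown in 2% charcoal-stripped FBS, received compound for 16 hr; ATP-based CellTiter-Glo luminescence was then read after 30 min at room temperature.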

Test [5] in a line: qHTS assay to identify small molecule antagonists of the estrogen receptor beta (ER-beta) signaling pathway - cell viability counter screen (AID 1259382). Also: series mostly up to about 92 µM; nearly all actives have a fitted effect of over 55% in size. The gist of the method: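 HEK293T ER-beta-UAS-bla, 2% charcoal-stripped FBS; compounds + 1nM E2 16 hr 37C; CellTiter-Glo luminescence, 30 min RT.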
The target in test [6] is Estrogen receptor (Homo sapiens) (UniProt P03372). Description: qHTS assay to identify small molecule agonists of the estrogen receptor alpha (ER-alpha) signaling pathway in the presence of an antagonist (AID 1259383; calls by dose curve; also: top concentration of the series differs between compounds; nearly all actives have a fitted effect of over 15% in size). In outline:
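ER-alpha agonism measured under antagonist challenge: 10.0nM ICI-182,780 (final) plus compound, 15 concentrations, 22hr, VM7Luc4E2 ERE-luciferase cells. Read by luminescence.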

The nature of test [7]: qHTS assay to identify small molecule agonists or antagonists of the thyroid stimulating hormone receptor (TSHR) signaling pathway - wild type cell line counter screen (AID 1259384; calls by dose curve). The gist of the method:
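Counter screen in untransfected Hek293: compounds (15-point titration, triplicate) plus phosphodiesterase inhibitor Ro20-1724 added after 18 h plating; 30 min RT. Intracellular cAMP via competitive d2/cryptate immunoassay, 1 h incubation.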

In test [8] the target is Thyrotropin receptor (Homo sapiens) (UniProt P16473). Description: qHTS assay to identify small molecule antagonists of the thyroid stimulating hormone receptor (TSHR) signaling pathway (AID 1259385; calls by dose curve; also: nearly all actives have a fitted effect of over 20% in size). In outline: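 Antagonist mode: compound-treated TSHR-expressing HEK293 cells were stimulated with 1.5 ng/mL TSH (final) in presence of Ro20-1724 for 30 min at RT. HTRF cAMP detection after 1 h; each compound tested at 15 concentrations, triplicate.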

The nature of test [9]: qHTS assay to identify small molecule agonists of the estrogen receptor alpha (ER-alpha) signaling pathway in the presence of an antagonist - cell viability counter screen (AID 1259386).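 Also: series mostly up to about 92 µM; cells exposed to compounds for 22 h at 37 °C before the viability read; nearly all actives have a fitted effect of over 30% in size.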 In outline: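 Steps: 5-day stripped-FBS culture; seed and incubate 24hr; add ICI-182,780 (10.0nM final); pin 15-point compound titration; incubate 22hr at 37C; add CellTiter-Fluor at 21hr; read fluorescence.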

The target in test [10] is Progesterone receptor (Homo sapiens) (UniProt P06401). The test is described as follows: qHTS assay to identify small molecule agonists of the progesterone receptor (PR) signaling pathway (AID 1346784; calls by dose curve; also: nearly all actives have a fitted effect of over 30% in size; also: potency is read from the fitted curve at half-maximal effect). The gist of the method: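 Agonist qHTS: compounds pinned onto 3,000 PR-UAS-bla HEK 293T cells per well in charcoal-stripped serum medium, 16hr at 37C, then beta-lactamase activity measured by LiveBLAzer FRET fluorescence after 2 hours at room temperature.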

Test [11] shares this target. The test is described as follows: qHTS assay to identify small molecule antagonists of the progesterone receptor (PR) signaling pathway (AID 1346795; active = well fitted inhibition curve with a large enough effect in the signal ratio in the repeat runs, not every such curve was filed as active; the % refers to the signal ratio). In outline: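 Antagonist mode with agonist R5020 at 1 nM final and 16 hr incubation at 37C. Reporter was beta-lactamase driven by UAS in HEK293T (PR-UAS-bla), 2% charcoal-stripped serum; signal from LiveBLAzer FRET substrate, 2 hr at room temperature.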

Test [12] in a line: qHTS assay to identify small molecule antagonists of the progesterone receptor (PR) signaling pathway - cell viability counter screen (AID 1346798). Also: series mostly up to about 92 µM; nearly all actives have a fitted effect of over 50% in size. The gist of the method:
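Cytotoxicity read as CellTiter-Glo luminescence (30 min, room temperature) in the same wells as the beta-lactamase readout. HEK293T PR-UAS-bla cells in charcoal-stripped 2% FBS received compound and R5020, then 16 h at 37C, 5% CO2.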

A short description of test [13]: qHTS assay to identify small molecule agonists of the progesterone receptor (PR) signaling pathway - cell viability counter screen (AID 1346799; calls by dose curve; also: nearly all actives have a fitted effect of over 45% in size). The gist of the method: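 Cytotoxicity measured by CellTiter-Glo luminescence (30 min, RT) in the same wells as the PR beta-lactamase agonist read. Those HEK293T cells had 16 h compound treatment at 37 C in 2% charcoal-stripped FBS medium.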

The nature of test [14]: qHTS assay to identify small molecule antagonists of the TGF-beta/Smad signaling pathway - cell viability counter screen (AID 1346824). Also: nearly all actives have a fitted effect of over 50% in size. In outline:
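Cytotoxicity counter-screen run in the same wells as the beta-lactamase Smad reporter read: CellTiter-Glo luminescence after 30 min at room temperature. HEK 293T SBE-bla cells had 5 hr compound exposure at 37 C with TGF-beta1 (0.25 ng/mL stock).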

Test [15] in a line: qHTS assay to identify small molecule agonists of the TGF-beta/Smad signaling pathway - cell viability counter screen (AID 1346829). Also: top concentration of the series differs between compounds; nearly all actives have a fitted effect of over 45% in size. The gist of the method: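 Tox21 qHTS format: SBE-bla HEK 293T cells treated with DMSO-dissolved compounds for 5 hr; CellTiter-Glo luminescence after 30 min at room temperature.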
Test [16] can be described thus: qHTS assay to identify small molecule agonists of the TGF-beta/Smad signaling pathway (AID 1346859; active = well fitted activation curve with a large enough effect in the signal ratio in the repeat runs, not every such curve was filed as active; the % refers to the signal ratio; also: series mostly up to about 77 µM). In outline:
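Fluorescence (ex 405 nm; em 460 and 530 nm) was read 2 h after LiveBLAzer FRET substrate at RT. The preceding compound treatment of overnight-plated SBE-bla HEK293T cells lasted 5 h at 37 C.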

Test [17] addresses Thyrotropin-releasing hormone receptor (Homo sapiens) (UniProt P34981). Description: qHTS assay to identify small molecule antagonists of the thyrotropin-releasing hormone receptor (TRHR) signaling pathway (AID 1346877; active = well fitted inhibition curve with a large enough effect in the repeat runs, not every such curve was filed as active; also: series mostly up to about 51 µM). In outline:
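Human TRHR in HEK293 cells; inhibition of the intracellular calcium rise triggered by 1 nM TRH was followed by fluorescence over 3 min. Compounds were run at 15 concentrations, three replicates each.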

The target in test [18] is Estrogen receptor beta (Homo sapiens) (UniProt Q92731). The test is described as follows: qHTS assay to identify small molecule antagonists of the estrogen receptor beta (ER-beta) signaling pathway (AID 1259378; active = well fitted inhibition curve with a large enough effect in the signal ratio in the repeat runs, not every such curve was filed as active; the % refers to the signal ratio). In outline:
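Antagonist mode: compounds added to beta-lactamase reporter HEK293T ER-beta-UAS cells stimulated with E2 (1nM final), 16 hr at 37C. LiveBLAzer B/G FRET substrate, 2 hours room temperature, fluorescence read-out.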

Test [19] deals with Androgen receptor (Homo sapiens) (UniProt P10275). Description: qHTS assay to identify small molecule agonists of the androgen receptor (AR) signaling pathway in the presence of an antagonist (AID 1259381; calls by dose curve; also: potency is read from the fitted curve at half-maximal effect; nearly all actives have a fitted effect of over 15% in size). In outline:
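AR antagonist background: nilutamide 3.0uM final. Cell line: MDA-kb2, MMTV-driven luciferase, responsive to both AR and GR. Exposure 16hr, 37C, no CO2; ONE-Glo luminescence.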

Structures are written as SMILES. Records with an inconclusive call do not appear. Active and inactive are the calls of the source. Unless noted, calls follow the shape of the dose curve; as a rule, active = well fitted curve in the direction sought with a large enough effect in the repeat runs; inconclusive = weak or mixed curves; inactive = no such curve, though single readings can be large; an effect the other way counts as inactive or inconclusive.

Sequence of Progesterone receptor (Homo sapiens) (P06401 whole entry, looked up): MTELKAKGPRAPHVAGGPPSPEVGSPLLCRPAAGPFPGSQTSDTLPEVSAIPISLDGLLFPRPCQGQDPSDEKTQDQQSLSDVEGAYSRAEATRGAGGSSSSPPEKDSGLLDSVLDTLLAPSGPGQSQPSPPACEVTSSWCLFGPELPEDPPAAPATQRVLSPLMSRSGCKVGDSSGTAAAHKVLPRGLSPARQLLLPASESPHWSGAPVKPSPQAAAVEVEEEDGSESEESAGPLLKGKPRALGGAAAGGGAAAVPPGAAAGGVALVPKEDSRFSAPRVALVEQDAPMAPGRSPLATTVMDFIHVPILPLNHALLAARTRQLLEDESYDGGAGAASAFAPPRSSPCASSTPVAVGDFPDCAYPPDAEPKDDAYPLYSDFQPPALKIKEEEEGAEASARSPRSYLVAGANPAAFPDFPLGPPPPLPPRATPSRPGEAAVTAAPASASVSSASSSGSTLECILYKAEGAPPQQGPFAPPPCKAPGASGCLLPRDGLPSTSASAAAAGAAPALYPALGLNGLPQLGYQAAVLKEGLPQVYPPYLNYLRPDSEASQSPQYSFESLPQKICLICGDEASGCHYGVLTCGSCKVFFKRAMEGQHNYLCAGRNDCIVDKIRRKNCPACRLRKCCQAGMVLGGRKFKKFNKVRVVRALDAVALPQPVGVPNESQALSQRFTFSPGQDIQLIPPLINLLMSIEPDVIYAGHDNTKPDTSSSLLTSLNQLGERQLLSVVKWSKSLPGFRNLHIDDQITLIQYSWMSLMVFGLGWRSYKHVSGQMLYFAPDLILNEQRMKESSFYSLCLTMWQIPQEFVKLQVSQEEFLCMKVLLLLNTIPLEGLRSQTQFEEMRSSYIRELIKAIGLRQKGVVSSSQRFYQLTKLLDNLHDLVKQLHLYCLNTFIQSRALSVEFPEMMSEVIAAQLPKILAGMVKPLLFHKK
Sequence of Thyrotropin-releasing hormone receptor (Homo sapiens) (P34981 whole entry, looked up): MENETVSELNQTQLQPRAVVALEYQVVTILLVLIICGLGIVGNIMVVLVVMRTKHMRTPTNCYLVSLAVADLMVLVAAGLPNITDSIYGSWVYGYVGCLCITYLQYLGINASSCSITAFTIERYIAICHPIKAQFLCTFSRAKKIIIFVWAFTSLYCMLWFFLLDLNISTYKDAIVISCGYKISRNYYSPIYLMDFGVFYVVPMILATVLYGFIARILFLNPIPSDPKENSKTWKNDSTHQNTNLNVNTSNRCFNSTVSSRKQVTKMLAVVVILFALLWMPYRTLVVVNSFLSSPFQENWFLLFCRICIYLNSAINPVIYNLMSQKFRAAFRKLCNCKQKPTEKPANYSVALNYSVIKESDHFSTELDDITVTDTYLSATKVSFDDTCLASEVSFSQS
Sequence of Estrogen receptor beta (Homo sapiens) (Q92731 whole entry, looked up): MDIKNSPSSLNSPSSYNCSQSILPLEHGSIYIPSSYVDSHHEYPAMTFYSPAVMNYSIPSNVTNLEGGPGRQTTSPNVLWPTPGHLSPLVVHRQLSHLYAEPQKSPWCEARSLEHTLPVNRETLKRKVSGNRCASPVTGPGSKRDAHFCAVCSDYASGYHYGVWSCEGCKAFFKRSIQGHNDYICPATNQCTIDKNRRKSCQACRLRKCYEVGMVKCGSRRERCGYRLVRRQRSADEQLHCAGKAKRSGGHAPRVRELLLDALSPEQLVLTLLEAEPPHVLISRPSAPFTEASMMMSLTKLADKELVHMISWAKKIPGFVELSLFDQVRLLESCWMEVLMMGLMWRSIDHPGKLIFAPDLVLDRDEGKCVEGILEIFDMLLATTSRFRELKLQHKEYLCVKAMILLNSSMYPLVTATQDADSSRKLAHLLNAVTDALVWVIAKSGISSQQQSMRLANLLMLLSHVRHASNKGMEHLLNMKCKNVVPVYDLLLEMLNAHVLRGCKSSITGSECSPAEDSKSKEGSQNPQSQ
Sequence of Estrogen receptor (Homo sapiens) (P03372 whole entry, looked up): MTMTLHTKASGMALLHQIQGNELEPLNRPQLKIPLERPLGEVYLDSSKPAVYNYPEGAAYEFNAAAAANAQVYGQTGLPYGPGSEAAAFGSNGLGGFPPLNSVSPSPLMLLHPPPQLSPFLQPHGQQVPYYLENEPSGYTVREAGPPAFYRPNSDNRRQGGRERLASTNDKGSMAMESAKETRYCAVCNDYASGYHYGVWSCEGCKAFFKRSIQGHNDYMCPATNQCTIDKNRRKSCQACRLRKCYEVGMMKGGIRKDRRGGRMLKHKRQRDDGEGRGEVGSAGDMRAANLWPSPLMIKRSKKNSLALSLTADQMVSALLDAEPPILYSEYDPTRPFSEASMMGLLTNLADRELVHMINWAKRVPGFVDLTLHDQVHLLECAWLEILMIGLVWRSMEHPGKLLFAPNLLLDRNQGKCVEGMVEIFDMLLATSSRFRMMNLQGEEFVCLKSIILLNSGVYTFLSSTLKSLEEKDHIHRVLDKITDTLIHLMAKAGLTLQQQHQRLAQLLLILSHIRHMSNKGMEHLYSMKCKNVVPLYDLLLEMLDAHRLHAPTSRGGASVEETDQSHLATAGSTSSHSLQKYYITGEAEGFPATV
Sequence of Thyrotropin receptor (Homo sapiens) (P16473 whole entry, looked up): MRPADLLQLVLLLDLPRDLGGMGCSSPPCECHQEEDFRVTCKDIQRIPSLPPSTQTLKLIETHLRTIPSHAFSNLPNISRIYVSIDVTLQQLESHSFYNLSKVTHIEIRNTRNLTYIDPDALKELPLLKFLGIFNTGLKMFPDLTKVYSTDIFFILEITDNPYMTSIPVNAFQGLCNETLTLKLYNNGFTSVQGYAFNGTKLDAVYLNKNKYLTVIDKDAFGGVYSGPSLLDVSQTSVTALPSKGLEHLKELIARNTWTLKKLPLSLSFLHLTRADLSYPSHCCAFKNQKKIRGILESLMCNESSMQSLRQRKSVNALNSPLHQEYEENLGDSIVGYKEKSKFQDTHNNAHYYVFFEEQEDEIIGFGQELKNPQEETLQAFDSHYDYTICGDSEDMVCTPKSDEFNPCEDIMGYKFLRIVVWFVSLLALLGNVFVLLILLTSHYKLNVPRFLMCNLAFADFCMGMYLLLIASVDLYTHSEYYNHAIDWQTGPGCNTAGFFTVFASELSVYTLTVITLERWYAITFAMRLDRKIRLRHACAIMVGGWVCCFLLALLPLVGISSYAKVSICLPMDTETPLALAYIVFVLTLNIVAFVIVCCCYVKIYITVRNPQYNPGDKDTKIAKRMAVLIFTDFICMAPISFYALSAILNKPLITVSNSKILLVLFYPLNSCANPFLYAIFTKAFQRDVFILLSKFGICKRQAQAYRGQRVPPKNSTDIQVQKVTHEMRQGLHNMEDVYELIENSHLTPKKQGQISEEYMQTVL
Sequence of Androgen receptor (Homo sapiens) (P10275 whole entry, looked up): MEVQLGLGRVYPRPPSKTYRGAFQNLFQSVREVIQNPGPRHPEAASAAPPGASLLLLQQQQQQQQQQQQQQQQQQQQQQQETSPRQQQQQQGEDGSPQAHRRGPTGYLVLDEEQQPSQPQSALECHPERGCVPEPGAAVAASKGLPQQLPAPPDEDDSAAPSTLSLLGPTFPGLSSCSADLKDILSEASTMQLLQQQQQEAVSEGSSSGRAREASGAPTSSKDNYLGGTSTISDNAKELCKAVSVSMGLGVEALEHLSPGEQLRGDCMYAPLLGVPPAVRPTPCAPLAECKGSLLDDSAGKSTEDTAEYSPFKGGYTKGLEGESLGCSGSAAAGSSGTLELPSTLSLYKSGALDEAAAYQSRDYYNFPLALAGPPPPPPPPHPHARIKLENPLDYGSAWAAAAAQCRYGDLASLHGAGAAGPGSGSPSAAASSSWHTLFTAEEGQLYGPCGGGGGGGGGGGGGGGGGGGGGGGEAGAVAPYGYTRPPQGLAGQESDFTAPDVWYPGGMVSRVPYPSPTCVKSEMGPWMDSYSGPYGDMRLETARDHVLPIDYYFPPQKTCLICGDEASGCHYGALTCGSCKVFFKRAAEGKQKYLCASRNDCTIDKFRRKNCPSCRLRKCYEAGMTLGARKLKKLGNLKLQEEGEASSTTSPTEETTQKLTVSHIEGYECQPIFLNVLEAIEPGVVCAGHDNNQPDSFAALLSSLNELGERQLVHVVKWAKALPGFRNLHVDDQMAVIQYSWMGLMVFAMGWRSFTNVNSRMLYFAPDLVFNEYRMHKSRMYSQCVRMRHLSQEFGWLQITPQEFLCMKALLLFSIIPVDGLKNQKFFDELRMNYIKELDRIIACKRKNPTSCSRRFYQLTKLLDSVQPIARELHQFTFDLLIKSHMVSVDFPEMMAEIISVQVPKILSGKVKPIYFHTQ

As to `c1ccc(CC2=NCCN2)cc1`, the call in test [1], in test [2], in test [7], in [15], in test [16] and in test [17] was inactive. For the same compound, the Potency entry in test [3], in [4], in test [5], in test [6], in test [8] and in [9] was “inactive” each time. Also, the Potency entry in [10], in [11], in test [12], in test [13] and in test [14] was “inactive” throughout.

For the compound `COc1ccc2c(c1)CCCC2=O`, the result in [1] was inactive. In addition, the Potency entry in [3], in test [4], in test [5], in [6], in [9] and in test [10] was “inactive” throughout. The Potency result in [11], in [12], in [13] and in test [14] was “inactive” each time.

For the compound `Cc1nc2c([nH]1)c(=O)n(C)c(=O)n2Cc1ccco1`, the result in test [1], in [2], in [18], in test [15], in [16] and in [17] was inactive. The Potency entry in test [3], in test [4], in test [5], in [6], in [9] and in [10] was “inactive” throughout. Further, the Potency entry in [11], in [12], in [13] and in test [14] was “inactive” in each case.

For `COC(=O)CCSCCC(=O)OC`, the compound was called inactive in test [1], in [18], in test [7], in [15] and in test [16]. The Potency result in [3], in test [4], in [5], in test [8], in [9] and in test [10] was “inactive” each time. Also, the Potency result in test [11], in [12], in test [13] and in test [14] was “inactive” throughout.

Regarding `COC(=O)c1ccc(C)cc1C1=NC(C)(C(C)C)C(=O)N1` (stereo not given), the compound was called inactive in test [1], in test [2], in test [18] and in [15]. Also, the Potency entry in test [3], in [4], in test [5], in test [9], in test [10] and in [11] was “inactive” in each case. The Potency entry in test [12], in test [13] and in test [14] was “inactive” in each case.

In the case of `NS(=O)(=O)c1cc(C(=O)O)cc(N2CCCC2)c1Oc1ccccc1`, the compound was called inactive in test [1], in [7], in test [16] and in test [17]. The Potency entry in [3], in [4], in test [5], in test [6], in test [8] and in test [9] was “inactive” throughout. The Potency result in test [10], in test [11], in [12] and in [14] was “inactive” throughout.

Regarding `CC(=O)OCC(=O)[C@@]1(O)CC[C@H]2[C@@H]3CCC4=CC(=O)CC[C@]4(C)[C@H]3C(=O)C[C@@]21C`, the compound was called inactive in test [1], in [2], in [18], in [15] and in [16]. For the same compound, the Potency result in test [3], in [4], in test [5], in [6], in test [9] and in test [10] was “inactive” in each case. The Potency result in test [12], in test [13] and in [14] was “inactive” each time.

On to `CN1CCN(c2cc3c(cc2F)c(=O)c(C(=O)O)cn3-c2ccc(F)cc2)CC1`, for which the compound was classed as inactive in test [1], in test [2], in [15] and in test [17]. The Potency entry in test [3], in test [4], in test [5], in test [9], in [12] and in test [13] was “inactive” throughout. Moreover, in test [14], the Potency entry is “inactive”. Further, the Potency is 26.6 µM (active) in [19] and 29.8 µM (active) in [10].

Take `O=c1cc(CO)occ1O`: the compound was classed as inactive in [1], in test [2], in [7], in test [15], in test [16] and in test [17]. Also, the Potency entry in [3], in test [4], in [5], in [6], in test [8] and in test [9] was “inactive” in each case. Further, the Potency entry in test [10], in test [11], in test [12], in test [13] and in [14] was “inactive” in each case.
